The record followed here is ChEMBL document CHEMBL4513216, “Probing the Open Global Health Chemical Diversity Library for Multistage-Active Starting Points for Next-Generation Antimalarials” (ACS Infect Dis, 2020).

Among all 69,000 compounds or so, about 8,600 (12%) showed an effect of 50% or more. This is one part of a sample in which strong results are shown more often than they occur.

The subject of this test is Plasmodium berghei. The test can be described thus: Screen against P. berghei liver stage (PbLuc), transformed with Luciferase, at 10uM. It is filed as functional, HepG2. As to conditions: tested at 10 uM.
In the case of `CCOc1ccc(Br)cc1C1CCCN1` (stereo not drawn), the INHIBITION is reported as 16.8%. Take `Cc1ccc(S(=O)(=O)Nc2c(C)nn(C)c2C)cc1C`: the INHIBITION is recorded as 45.7%. Regarding `COC1CCCOC12CCN(C(=O)NCc1ccco1)CC2` (stereo not drawn), the INHIBITION came out at 4.52%.

With `CSc1ccc(Cl)c(C(=O)N2CCCC(CNS(C)(=O)=O)C2)c1` (stereo not drawn), the INHIBITION amounted to 41.4%. The result for `O=C(O)[C@@H]1CN(C(=O)Cc2ccccc2Cl)C[C@H]1C1CC1` reads 79.2%; that for `CC(C)(O)CCc1ccc(C(=O)N2CCN(CC3CCCC3)CC2)cc1`, 26.6%; that for `CC(C)(O)CCc1ccc(C(=O)N2Cc3cnn(CCO)c3C2)cc1`, 73%.

For the compound `O=C(NCc1ccon1)N1CCC(n2ccc(C(F)(F)F)n2)CC1`, the INHIBITION was determined as 1.2%. For `COCCNc1c(C#N)c2c(c3nncn13)CN(C)CC2`, the INHIBITION is 32.5%. In the case of `C=c1cc(C)oc1=C1NC(c2c(C)ncc3c2CCNC3)=NO1`, the INHIBITION is listed as 49%.

For the compound `O=C(NCCNc1ncccn1)C1CC(=O)N(Cc2ccco2)C1` (stereo not drawn), the INHIBITION is reported as 2.3%. With `CC(=O)N1CCCN(C(=O)NC(C)Cn2cccn2)CC1` (stereo not drawn), the INHIBITION is 21.6%. For the compound `CN1CCc2c(C#N)c(NCc3cccnc3)n3cnnc3c2C1`, the INHIBITION was found to be 53.2%. The result for `c1coc(CN2Cc3ccnn3CC(COCC3CC3)C2)c1` (stereo not drawn) reads -47%; that for `CCOCCNC(=O)Nc1cccc(-c2nccn2C)c1`, -21.8%. Consider `Cc1ccc(Cn2c(=O)[nH]c3cccnc3c2=O)cc1`, for which the INHIBITION amounted to -5.64%.

In the case of `CC(C)(C)S(=O)(=O)c1ccc(N2CCC(n3ccnc3)CC2)cn1`, the INHIBITION was 34.5%. For `CCn1ncc(S(=O)(=O)N[C@@H]2CCC[C@@H](n3ccnc3)[C@@H]2O)c1C`, the INHIBITION amounted to 28.7%. On to `Cc1ccc(CN(C)C(=O)Cn2nc(-c3ccc(F)cc3)oc2=O)cc1`, for which the INHIBITION stood at 30.8%. On to `Cc1ccc(CN(Cc2cc(C)no2)C2CC2)cc1`, for which the INHIBITION was 53.2%.

For `CCc1cc(CN2C[C@@H]3CC[C@H]2CN(C2Cc4ccccc4C2)C3)on1`, the INHIBITION is on record as 57.1%.

As for `CC(C)C(C)(CNC(=O)OC(C)(C)C)NC(=O)c1cnccn1` (stereo not drawn), the INHIBITION is reported as 0.705%. For `COc1ccc(OC)c(-n2c(COC(C)C)n[nH]c2=O)c1` the value was 45.4%. With `Cc1cc2nc(SCC(=O)N3CCOCC3)n(C(C)C)c(=O)c2[nH]1`, the INHIBITION is reported as 47.4%. For the compound `CC(C)(O)CCc1ccc(C(=O)N2CCN(CC(F)(F)F)CC2)cc1`, the INHIBITION was 52.6%.

On to `CCOCCC(=O)NCC(C)c1ccsc1` (stereo not drawn), for which the INHIBITION stood at 32%. On to `Cn1ccnc1CN1CCN(CCOc2ccccc2C#N)CC1`, for which the INHIBITION is reported as 44.8%. For `COc1ccc(C)cc1-c1csc(N)c1C#N`, the INHIBITION came to 1.86%. For the compound `COC(C)c1cccc(NCc2cccc(O)c2)c1` (stereo not drawn), the INHIBITION is given as -52.4%. Take `O=C(c1sccc1C1CC1)N1CCCN(Cc2cscn2)CC1`: the INHIBITION was determined as -4.16%. On to `CCC(CC)C(O)CNC(=O)Nc1cccc(-c2nccn2C)c1` (stereo not drawn), for which the INHIBITION is given as 50.8%. `Cc1ccc(F)c2c1CCCN2Cc1cc(=O)n(C)c(=O)n1C`: the INHIBITION is 38.8%. As to `O=C(c1cnn2c1OCCC2)N1CCC2(CC1)OCCO2`, the INHIBITION is reported as -14.2%.

For `CCN(CC)C(=O)c1ccc(CNc2cncc(-n3cccn3)n2)cc1`, the INHIBITION is listed as 29.4%. For the compound `Cc1noc(C2CCN(C(=O)c3ccc(NC4CC4)nc3)CC2)n1`, the INHIBITION came out at 59.7%. Take `Cc1nc(CN2CCOC(Cn3cccn3)C2)no1` (stereo not drawn): the INHIBITION turned out to be 4.71%. In the case of `CCOC(=O)[C@]12CCCN(Cc3nccs3)C[C@H]1CN(C(C)C)C2`, the INHIBITION is listed as 76.4%.

For the compound `CCC(C(=O)Nc1ccc2nc(C)oc2c1)N1CCCC1=O` (stereo not drawn), the INHIBITION was determined as 71.2%. For the compound `O=C(NCC(F)F)c1ccc(S(=O)(=O)NCCc2c[nH]cn2)cc1`, the INHIBITION was 10.4%. The result for `O=C(Nc1cnn(Cc2ccc(Cl)cc2)c1)N1CCCC1CO` (stereo not drawn) reads -31.1%. The result for `CCOC1COC2(CCN(Cc3ccc4c(c3)OCO4)CC2)C1` (stereo not drawn) reads 24.9%; that for `COCCn1cc(C(=O)Nc2nc3c(s2)CCC3)c2ccccc21`, 45.5%. `Cc1cnn(CCNCc2nc(COc3ccc(F)cc3)no2)c1`: the INHIBITION is 19.3%. As for `Cc1ccc(OCCNC(=O)C(C)n2cncn2)cc1` (stereo not drawn), the INHIBITION is listed as 8.47%. Regarding `Cc1nc(C)c(CN2CCOC(CNc3cccnn3)C2)s1` (stereo not drawn), the INHIBITION was determined as 41.5%. Consider `CC(C)n1cc(C(=O)NC2CN3CCC2CC3)c2ccccc21` (stereo not drawn), for which the INHIBITION was determined as 50.8%. Regarding `CCOC(=O)C1CCN(Cc2csc(C(C)(C)C)n2)CC1`, the INHIBITION is given as -13.3%. Take `Cn1c(C(=O)NC2CC2)nc2c1CCN(c1ncccn1)C2`: the INHIBITION came out at 21.6%. Take `O=C(NCC1CC1)[C@@H]1CCO[C@@H]2CCN(Cc3ccc(F)cc3)C[C@H]21`: the INHIBITION is given as -10.3%.

With `COc1ccc(C(=O)C2CCCN(CCCn3cccn3)C2)c(OC)c1` (stereo not drawn), the INHIBITION is 25.4%. Take `CC(NC(=O)c1ccc(Cl)cc1)c1nnc(SCC(N)=O)n1C` (stereo not drawn): the INHIBITION is on record as 12.315%.

`CC(C)CC1SCC(=O)Nc2c1cnn2-c1ccccc1F` (stereo not drawn): the INHIBITION was 13%. Take `Cc1nc(COc2ccc(CNCCn3cccn3)cc2)cs1`: the INHIBITION is on record as 88.5%.
